The structures appear in SMILES notation.

The values that follow come from ChEMBL document CHEMBL1961873, “Compounds: GSK PKIS; Assays: Nanosyn kinase panel” (2012).

For experiment [1], the target named is Tyrosine-protein kinase Fyn (Homo sapiens) (UniProt P06241). Particulars: at 1 µM.
Experiment [2] has as its target Tyrosine-protein kinase HCK (Homo sapiens) (UniProt P08631). Particulars: at 0.1 µM.
For experiment [3] the target is unchanged. Particulars: at 1 µM.
Experiment [4] addresses Insulin-like growth factor 1 receptor (Homo sapiens) (UniProt P08069). Particulars: at 0.1 µM.
Experiment [5] shares this target. Particulars: at 1 µM.
Experiment [6] addresses Insulin receptor (Homo sapiens) (UniProt P06213). Particulars: at 0.1 µM.
Experiment [7] has the same target. Particulars: at 1 µM.
The target of experiment [8] is Insulin receptor-related protein (Homo sapiens) (UniProt P14616). Particulars: at 0.1 µM.
For experiment [9] the target is unchanged. Particulars: at 1 µM.
In experiment [10] the target is T1, Tyrosine-protein kinase ITK/TSK (Homo sapiens) (UniProt Q08881).
T1 sequence (whole entry): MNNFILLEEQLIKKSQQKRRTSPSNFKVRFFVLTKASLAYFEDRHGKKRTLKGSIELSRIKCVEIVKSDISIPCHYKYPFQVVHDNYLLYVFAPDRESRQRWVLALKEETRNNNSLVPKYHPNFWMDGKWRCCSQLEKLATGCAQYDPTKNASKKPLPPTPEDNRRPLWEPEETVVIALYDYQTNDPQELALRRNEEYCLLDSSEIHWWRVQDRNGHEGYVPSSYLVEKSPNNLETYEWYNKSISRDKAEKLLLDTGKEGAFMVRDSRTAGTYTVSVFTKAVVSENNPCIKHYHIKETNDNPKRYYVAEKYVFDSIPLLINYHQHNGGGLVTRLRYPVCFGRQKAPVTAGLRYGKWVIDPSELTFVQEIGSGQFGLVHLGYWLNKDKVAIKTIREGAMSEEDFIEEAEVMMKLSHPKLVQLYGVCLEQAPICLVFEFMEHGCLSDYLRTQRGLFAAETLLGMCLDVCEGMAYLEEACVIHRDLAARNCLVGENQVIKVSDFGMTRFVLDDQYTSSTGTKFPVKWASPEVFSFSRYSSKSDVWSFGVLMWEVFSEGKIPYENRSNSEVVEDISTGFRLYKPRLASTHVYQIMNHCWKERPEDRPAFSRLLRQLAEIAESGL
Particulars: at 0.1 µM.

The target in experiment [11] is T1, Tyrosine-protein kinase ITK/TSK (Homo sapiens). Particulars: at 1 µM.
Experiment [12] has as its target Tyrosine-protein kinase JAK1 (Homo sapiens) (UniProt P23458). Particulars: at 0.1 µM.
For experiment [13] the target is unchanged. Particulars: at 1 µM.
The target of experiment [14] is Tyrosine-protein kinase JAK2 (Homo sapiens) (UniProt O60674). Particulars: at 0.1 µM.
Experiment [15] has the same target. Particulars: at 1 µM.
Experiment [16] concerns the target T2, Tyrosine-protein kinase JAK3 (Homo sapiens) (UniProt P52333).
T2 sequence (whole entry): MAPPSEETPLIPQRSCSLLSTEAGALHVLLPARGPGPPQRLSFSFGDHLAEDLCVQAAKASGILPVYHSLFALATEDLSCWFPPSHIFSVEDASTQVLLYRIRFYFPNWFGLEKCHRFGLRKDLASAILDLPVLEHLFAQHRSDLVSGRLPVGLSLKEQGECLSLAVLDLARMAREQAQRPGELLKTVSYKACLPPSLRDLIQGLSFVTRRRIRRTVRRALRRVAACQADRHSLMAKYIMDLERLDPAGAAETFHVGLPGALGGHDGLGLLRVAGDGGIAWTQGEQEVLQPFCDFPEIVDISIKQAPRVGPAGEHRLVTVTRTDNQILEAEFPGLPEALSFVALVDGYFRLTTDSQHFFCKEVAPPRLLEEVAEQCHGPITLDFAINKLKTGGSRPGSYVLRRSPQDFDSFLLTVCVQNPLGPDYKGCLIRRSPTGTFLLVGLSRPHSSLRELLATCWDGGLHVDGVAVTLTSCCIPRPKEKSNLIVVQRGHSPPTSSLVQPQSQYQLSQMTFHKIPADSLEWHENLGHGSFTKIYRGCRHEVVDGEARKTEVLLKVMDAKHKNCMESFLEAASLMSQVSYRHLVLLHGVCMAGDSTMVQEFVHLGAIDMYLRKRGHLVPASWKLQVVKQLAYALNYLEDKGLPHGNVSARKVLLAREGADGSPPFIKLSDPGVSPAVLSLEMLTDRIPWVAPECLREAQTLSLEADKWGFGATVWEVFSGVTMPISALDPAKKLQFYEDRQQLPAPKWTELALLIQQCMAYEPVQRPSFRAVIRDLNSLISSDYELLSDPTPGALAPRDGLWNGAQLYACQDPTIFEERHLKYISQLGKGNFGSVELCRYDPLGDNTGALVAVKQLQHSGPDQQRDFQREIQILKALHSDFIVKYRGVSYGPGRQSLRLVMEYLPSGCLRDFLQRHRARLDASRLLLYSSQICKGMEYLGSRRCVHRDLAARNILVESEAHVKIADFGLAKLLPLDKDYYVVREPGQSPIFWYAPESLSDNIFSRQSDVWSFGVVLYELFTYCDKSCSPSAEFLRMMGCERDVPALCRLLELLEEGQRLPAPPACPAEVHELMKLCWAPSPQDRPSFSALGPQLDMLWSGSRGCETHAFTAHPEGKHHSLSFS
Particulars: at 0.1 µM.

Experiment [17] addresses T2, Tyrosine-protein kinase JAK3 (Homo sapiens). Particulars: at 1 µM.
Experiment [18] deals with Vascular endothelial growth factor receptor 2 (Homo sapiens) (UniProt P35968). Particulars: at 0.1 µM.
Experiment [19] shares this target. Particulars: at 1 µM.
For experiment [20], the target named is Mast/stem cell growth factor receptor Kit (Homo sapiens) (UniProt P10721). Particulars: at 0.1 µM.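 Further: values are mean inhibition of KIT, from the GSK PKIS dataset.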
Sequence of Mast/stem cell growth factor receptor Kit (Homo sapiens) (P10721 whole entry): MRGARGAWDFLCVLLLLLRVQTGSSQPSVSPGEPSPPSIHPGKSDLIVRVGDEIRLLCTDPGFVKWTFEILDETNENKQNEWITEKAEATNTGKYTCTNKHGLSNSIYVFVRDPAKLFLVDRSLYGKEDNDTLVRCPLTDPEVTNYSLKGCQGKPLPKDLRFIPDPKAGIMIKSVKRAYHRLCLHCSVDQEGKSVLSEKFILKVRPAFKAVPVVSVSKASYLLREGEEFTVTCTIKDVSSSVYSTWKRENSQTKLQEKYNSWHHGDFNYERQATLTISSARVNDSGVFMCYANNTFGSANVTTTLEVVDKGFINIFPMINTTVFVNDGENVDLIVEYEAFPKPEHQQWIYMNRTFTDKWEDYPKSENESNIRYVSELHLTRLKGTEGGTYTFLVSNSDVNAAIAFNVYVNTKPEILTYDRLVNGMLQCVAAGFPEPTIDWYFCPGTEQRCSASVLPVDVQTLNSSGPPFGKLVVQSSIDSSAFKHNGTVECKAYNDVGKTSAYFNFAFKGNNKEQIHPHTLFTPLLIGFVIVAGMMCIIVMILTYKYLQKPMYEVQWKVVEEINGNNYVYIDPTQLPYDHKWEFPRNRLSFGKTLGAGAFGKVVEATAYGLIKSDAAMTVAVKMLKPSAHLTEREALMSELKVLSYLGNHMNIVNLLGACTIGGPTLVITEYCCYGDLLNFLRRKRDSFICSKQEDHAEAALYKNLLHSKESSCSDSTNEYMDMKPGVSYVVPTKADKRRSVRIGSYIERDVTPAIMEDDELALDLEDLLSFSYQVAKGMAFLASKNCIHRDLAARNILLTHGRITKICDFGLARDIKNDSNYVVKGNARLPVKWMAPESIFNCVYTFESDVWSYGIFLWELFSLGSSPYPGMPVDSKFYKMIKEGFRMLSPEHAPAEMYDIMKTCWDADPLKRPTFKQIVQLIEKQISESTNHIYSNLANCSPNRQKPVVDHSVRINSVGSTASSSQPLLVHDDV

Sequence of Insulin receptor-related protein (Homo sapiens) (P14616 27-742 limits assumed): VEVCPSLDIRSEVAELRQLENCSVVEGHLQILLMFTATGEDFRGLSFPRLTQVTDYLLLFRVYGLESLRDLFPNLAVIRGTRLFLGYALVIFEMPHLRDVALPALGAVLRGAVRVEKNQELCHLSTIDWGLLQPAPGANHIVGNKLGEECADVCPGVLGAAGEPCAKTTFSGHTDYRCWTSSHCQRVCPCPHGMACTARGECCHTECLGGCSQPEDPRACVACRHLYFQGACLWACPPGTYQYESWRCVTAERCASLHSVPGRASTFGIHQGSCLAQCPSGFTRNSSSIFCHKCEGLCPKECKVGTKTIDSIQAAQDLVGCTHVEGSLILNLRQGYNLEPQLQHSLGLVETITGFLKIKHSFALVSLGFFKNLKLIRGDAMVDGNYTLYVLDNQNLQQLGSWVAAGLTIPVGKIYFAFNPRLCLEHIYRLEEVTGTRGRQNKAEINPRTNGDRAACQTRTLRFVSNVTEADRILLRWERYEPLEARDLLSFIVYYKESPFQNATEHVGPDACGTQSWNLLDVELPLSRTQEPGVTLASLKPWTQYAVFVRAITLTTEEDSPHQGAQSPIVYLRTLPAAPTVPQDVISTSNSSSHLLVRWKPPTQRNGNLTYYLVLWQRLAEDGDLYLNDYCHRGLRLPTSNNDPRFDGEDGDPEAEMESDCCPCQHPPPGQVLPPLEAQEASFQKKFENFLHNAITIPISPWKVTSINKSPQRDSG
Sequence of Insulin receptor-related protein (Homo sapiens) (P14616 747-1297 limits assumed): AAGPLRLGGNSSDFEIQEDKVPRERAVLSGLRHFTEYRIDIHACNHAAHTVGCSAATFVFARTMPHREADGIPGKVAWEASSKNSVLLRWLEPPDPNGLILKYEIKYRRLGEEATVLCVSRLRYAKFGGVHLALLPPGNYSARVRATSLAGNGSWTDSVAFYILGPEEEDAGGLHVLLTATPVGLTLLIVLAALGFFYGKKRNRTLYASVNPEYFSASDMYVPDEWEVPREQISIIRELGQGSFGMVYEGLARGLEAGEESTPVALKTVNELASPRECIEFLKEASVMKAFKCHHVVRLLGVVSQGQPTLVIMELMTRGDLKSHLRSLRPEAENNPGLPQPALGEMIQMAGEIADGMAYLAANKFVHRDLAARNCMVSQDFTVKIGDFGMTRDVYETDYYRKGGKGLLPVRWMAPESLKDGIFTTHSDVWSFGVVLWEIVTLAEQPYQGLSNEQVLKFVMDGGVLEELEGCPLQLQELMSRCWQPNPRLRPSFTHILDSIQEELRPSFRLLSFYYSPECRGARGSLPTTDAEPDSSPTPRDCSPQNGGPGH
Sequence of Tyrosine-protein kinase JAK2 (Homo sapiens) (O60674 whole entry): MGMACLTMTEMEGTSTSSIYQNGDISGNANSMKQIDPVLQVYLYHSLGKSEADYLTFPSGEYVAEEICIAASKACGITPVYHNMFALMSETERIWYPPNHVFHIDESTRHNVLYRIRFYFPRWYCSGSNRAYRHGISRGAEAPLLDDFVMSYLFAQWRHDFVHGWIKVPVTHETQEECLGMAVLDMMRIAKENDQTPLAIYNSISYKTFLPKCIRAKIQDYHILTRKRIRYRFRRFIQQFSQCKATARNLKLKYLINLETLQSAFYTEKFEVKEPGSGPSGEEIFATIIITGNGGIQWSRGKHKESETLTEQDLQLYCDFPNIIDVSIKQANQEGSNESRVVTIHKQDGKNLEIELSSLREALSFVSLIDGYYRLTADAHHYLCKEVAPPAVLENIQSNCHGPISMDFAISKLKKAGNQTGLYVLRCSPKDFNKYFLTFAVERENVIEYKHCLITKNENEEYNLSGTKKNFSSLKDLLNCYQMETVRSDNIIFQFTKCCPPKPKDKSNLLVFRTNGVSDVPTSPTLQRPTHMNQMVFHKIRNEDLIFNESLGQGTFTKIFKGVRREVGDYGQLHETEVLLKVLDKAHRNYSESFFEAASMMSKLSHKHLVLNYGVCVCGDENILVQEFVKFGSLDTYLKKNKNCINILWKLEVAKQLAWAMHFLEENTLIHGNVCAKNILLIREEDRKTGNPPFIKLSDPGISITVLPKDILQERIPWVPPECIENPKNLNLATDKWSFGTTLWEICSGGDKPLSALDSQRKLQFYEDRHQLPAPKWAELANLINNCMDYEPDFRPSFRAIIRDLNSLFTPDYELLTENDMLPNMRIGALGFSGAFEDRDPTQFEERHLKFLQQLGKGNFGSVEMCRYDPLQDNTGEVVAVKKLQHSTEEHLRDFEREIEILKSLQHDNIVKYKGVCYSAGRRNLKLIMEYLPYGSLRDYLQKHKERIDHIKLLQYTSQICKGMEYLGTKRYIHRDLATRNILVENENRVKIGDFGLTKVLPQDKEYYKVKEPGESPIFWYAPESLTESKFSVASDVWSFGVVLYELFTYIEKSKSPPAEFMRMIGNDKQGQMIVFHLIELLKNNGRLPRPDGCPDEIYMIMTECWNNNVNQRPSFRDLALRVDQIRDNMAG
Sequence of Insulin receptor (Homo sapiens) (P06213 28-758 limits assumed): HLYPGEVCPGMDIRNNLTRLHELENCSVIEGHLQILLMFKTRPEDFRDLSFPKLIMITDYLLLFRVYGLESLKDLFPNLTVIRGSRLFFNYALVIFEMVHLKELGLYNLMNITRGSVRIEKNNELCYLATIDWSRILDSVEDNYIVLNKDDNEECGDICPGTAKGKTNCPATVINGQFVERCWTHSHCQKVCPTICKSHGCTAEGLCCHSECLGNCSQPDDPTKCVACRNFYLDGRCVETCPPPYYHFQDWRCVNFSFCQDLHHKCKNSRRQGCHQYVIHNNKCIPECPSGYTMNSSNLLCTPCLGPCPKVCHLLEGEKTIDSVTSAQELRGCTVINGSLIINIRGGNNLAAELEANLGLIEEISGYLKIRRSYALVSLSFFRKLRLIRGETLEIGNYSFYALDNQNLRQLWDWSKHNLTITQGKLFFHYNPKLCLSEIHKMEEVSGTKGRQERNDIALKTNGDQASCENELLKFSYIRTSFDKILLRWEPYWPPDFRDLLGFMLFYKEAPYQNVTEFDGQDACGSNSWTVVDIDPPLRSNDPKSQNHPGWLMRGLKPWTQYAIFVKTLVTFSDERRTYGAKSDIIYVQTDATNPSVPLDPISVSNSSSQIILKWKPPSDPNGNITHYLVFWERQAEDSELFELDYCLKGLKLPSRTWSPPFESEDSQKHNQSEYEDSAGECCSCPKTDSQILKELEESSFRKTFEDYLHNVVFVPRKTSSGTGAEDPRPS
Sequence of Insulin receptor (Homo sapiens) (P06213 763-1382 limits assumed): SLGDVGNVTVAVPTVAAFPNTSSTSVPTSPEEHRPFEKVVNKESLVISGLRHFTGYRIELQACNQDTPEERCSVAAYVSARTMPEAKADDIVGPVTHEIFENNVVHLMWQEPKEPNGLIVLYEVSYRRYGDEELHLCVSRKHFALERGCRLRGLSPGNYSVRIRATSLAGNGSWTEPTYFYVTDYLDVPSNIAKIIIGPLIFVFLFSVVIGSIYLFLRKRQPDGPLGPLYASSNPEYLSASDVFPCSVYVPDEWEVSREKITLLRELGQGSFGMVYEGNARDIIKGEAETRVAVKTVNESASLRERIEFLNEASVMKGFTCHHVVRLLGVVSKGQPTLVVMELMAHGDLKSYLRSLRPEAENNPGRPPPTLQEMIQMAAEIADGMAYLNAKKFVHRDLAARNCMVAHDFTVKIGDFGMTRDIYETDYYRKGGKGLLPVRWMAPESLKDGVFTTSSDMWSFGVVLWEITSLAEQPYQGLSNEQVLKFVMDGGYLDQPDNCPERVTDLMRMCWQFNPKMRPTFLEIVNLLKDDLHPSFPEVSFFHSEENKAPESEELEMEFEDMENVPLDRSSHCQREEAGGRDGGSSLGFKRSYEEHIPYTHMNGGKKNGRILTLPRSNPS

For the compound `COc1ccc(-c2oc3ncnc(N)c3c2-c2ccc(NC(=O)Nc3cc(C(F)(F)F)ccc3F)cc2)cc1`, the inhibition (usually the relative decrease from the control value, in per cent) in experiment [1] worked out at 52.1%; in experiment [2], 31%; in [3], 86.1%; in [4], 4.58%; in experiment [5], 7.94%; in experiment [6] it was 4.98%. The inhibition came out at 27.2% in [7]; 1.97% in experiment [8]; 6.8% in experiment [9]; 5.01% in [10]; 40.8% in experiment [11]; 14.6% in [12]. Moreover, the inhibition in experiment [13] came to 43.3%; in experiment [14] it was 2.04%; in experiment [15], 14.4%; in experiment [16], 1.04%; in experiment [17], 3.12%; in experiment [18], 75.4%. Besides, the inhibition stood at 73.7% in [19] and 37.9% in experiment [20].

For the compound `Nc1nc(-c2cccc(Cl)c2)c(-c2ccc3ncccc3n2)s1`, the inhibition in experiment [1] is 5.51%; in experiment [2], 3.98%; in [3], 9.71%; in [4], 3.52%; in experiment [5], 2.56%; in experiment [6], 6.92%. For the same compound, the inhibition in experiment [7] amounted to 7.08%; in experiment [8], 1.7%; in experiment [9], 4.52%; in [10], 1.66%; in [11], 1.36%; in experiment [12], 2.71%. For the same compound, the inhibition is 14.3% in experiment [13]; 0.64% in experiment [14]; 0.69% in [15]; -2.58% in experiment [16]; -0.69% in experiment [17]; 33.1% in experiment [18]. Besides, the inhibition was 67.4% in experiment [19] and 5.86% in [20].

For `N#Cc1c(NC(=O)c2ccc(F)cc2)sc2c1CCCC2`, the inhibition is 3.42% in [1]; 1.68% in experiment [2]; 3.88% in experiment [3]; 0.23% in experiment [4]; -0.52% in experiment [5]; 3.54% in experiment [6]. Also, the inhibition is 2.79% in experiment [7]; -2.15% in experiment [8]; -0.16% in experiment [9]; 0.64% in [10]; 0.63% in experiment [11]; 1.63% in experiment [12]. Besides, the inhibition was 6.11% in experiment [13]; -0.41% in experiment [14]; 0.9% in experiment [15]; 0.53% in [16]; 2.52% in experiment [17]; 4.31% in experiment [18]. The inhibition came to 6.96% in experiment [19] and 6.24% in experiment [20].

`CS(=O)(=O)CCNCc1ccc(-c2ccc3ncnc(Nc4ccc(OCc5ccccc5)c(C(F)(F)F)c4)c3c2)o1`: the inhibition was 4.69% in experiment [1]; 4.59% in experiment [2]; 5.75% in [3]; -0.48% in [4]; -0.18% in [5]; 0.37% in [6]. Besides, the inhibition stood at 2.62% in [7]; 2.84% in [8]; 2.56% in [9]; 0.4% in experiment [10]; 2.16% in experiment [11]; 2.98% in experiment [12]. Moreover, the inhibition in experiment [13] was 3.56%; in experiment [14] it was 1.86%; in experiment [15] it was -0.24%; in experiment [16], -4.36%; in experiment [17] it was -1.51%; in experiment [18] it was 4.72%. Moreover, the inhibition in experiment [19] was 5.31%; in [20] it was 6.66%.

With `CS(=O)(=O)CCNCc1coc(-c2ccc3ncnc(Nc4ccc(OCc5ccccc5)cc4)c3c2)c1`, the inhibition in experiment [1] is 12.2%; in experiment [2] it was 4.78%; in experiment [3], 9.64%; in experiment [4], 0.62%; in [5], 2.16%; in [6], 3.09%. Moreover, the inhibition is 2.56% in [7]; -0.04% in [8]; 3.03% in experiment [9]; 0.65% in experiment [10]; 1.57% in [11]; -1.63% in experiment [12]. In addition, the inhibition is 0.69% in experiment [13]; 1.12% in experiment [14]; 1.93% in experiment [15]; -1.53% in [16]; 0.54% in experiment [17]; 4.63% in experiment [18]. Further, the inhibition was 7.45% in experiment [19] and -0.21% in [20].

For `NC(=O)c1sc(-n2cnc3ccc(C(F)(F)F)cc32)cc1OCc1ccccc1Br`, the inhibition in [1] turned out to be 4.41%; in experiment [2], 5.59%; in [3], 5.95%; in experiment [4] it was 3.3%; in experiment [5], 1.19%; in [6], 4.46%. Moreover, the inhibition in experiment [7] was 5.5%; in [8] it was 1.61%; in experiment [9], 0.64%; in experiment [10], 1.03%; in experiment [11] it was -0.19%; in [12], 3.49%. The inhibition in experiment [13] is 10.6%; in experiment [14], 1.84%; in [15], 3.26%; in [16], -1.41%; in [17], 0.92%; in experiment [18], 6.34%. For the same compound, the inhibition was 7.31% in [19] and 5.23% in [20].
